Source: PubChem BioAssay (NCI)
This is part of a sample that, as a whole, favours compounds with a hit. Of some 83,000 tested, about 20% had one in any assay.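 Compound tested at a single concentration for 48 hours in 96-well plates; a percent growth value below 10 was scored as active.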 Unmarked numbers belong to inactive results. Activity calls are given as the source filed them.

How the values were obtained:
Assay in all cases: NCI-60 one-dose screen, 48 h (100 = growth as untreated, 0 = no growth, -100 = all killed)
Conditions in all cases: 10 µM unless noted
NCI-H23 lung = tested on: NCI-H23 lung
NCI-H226 lung = tested on: NCI-H226 lung
NCI-H322M lung = tested on: NCI-H322M lung
NCI-H460 lung = tested on: NCI-H460 lung
NCI-H522 lung = tested on: NCI-H522 lung
A549/ATCC NSCLC = tested on: A549/ATCC NSCLC
786-0 renal = tested on: 786-0 renal
COLO 205 colon = tested on: COLO 205 colon
DU-145 prostate = tested on: DU-145 prostate
K-562 leukemia = tested on: K-562 leukemia
MALME-3M melanoma = tested on: MALME-3M melanoma
MDA-MB-231 breast = tested on: MDA-MB-231 breast
RXF 393 renal = tested on: RXF 393 renal
SF-268 CNS = tested on: SF-268 CNS
SF-295 CNS = tested on: SF-295 CNS
SF-539 CNS = tested on: SF-539 CNS
UACC-257 melanoma = tested on: UACC-257 melanoma
M14 melanoma = tested on: M14 melanoma

Row | Compound | growth (NCI-H23 lung) [%] | growth (NCI-H226 lung) | growth (NCI-H322M lung) [%] | growth (NCI-H460 lung) | growth (NCI-H522 lung) | growth (A549/ATCC NSCLC) | growth (786-0 renal) | growth (COLO 205 colon) | growth (DU-145 prostate) | growth (K-562 leukemia) | growth (MALME-3M melanoma) | growth (MDA-MB-231 breast) | growth (RXF 393 renal) | growth (SF-268 CNS) [%] | growth (SF-295 CNS) | growth (SF-539 CNS) | growth (UACC-257 melanoma) | growth (M14 melanoma)
1 | CC[C@H](C)[C@H](N)C(=O)O | 111 | 96.5% | 96.9 | 108% | 101% | 103% | 112% | 103% | 106% | 122% | 103% | 97.7% | 96.8% | 105 | 104% | 100% | 119% | 105%
2 | COc1ccc2c(c1)OC1=C(C(=O)OC1)C2c1cc(OC)c2c(c1)OCCO2 (stereo not given) | 16.2 | -13.6% (active) | 44.3 | 6.93% (active) | -10.7% (active) | 18% | 21.4% | -69.6% (active) | -13.7% (active) |  | 62.9% | 25% | 37.7% | 29.5 | 7.02% (active) | 3.93% (active) | 61% | 4.69% (active)
3 | CN(C)c1nc(-c2cccs2)n2nc(-c3ccc(Cl)cc3)cc2n1 | 61.9 | -25.5% (active) | 11.8 | -1.56% (active) | 39.9% | 10.9% | -40.7% (active) | 39.1% | 72.2% | 73.7% | 57.6% | 19.3% | 13.3% | 55 | -5.01% (active) | 47.5% | 79.6% | 61.4%
4 | O=C(Nc1ccccc1)c1cc2ccccc2s1 | 74.8 | 88.4% | 75.6 | 39.7% | 82.4% | 69.4% | 92.8% | 95.1% | 103% | 87.1% | 108% | 78.2% | 110% | 95.6 | 96.8% | 110% | 95.1% | 75.5%
5 | CCOC(=O)C(Cc1ccccc1)n1c(O)c(/C=N/c2ncc(Cc3ccc(Cl)cc3Cl)s2)sc1=S (stereo not given) | 11 | 15.5% | 15.7 | 2.04% (active) | -23.2% (active) | 4.36% (active) | 17.9% | -87% (active) | 26.2% | 2.17% (active) | -9.77% (active) | -18.2% (active) | 2.54% (active) | 24.4 | -4.55% (active) | 15% | -17.9% (active) | 10.8%
6 | CCCCc1nc(Cl)c(C2CC(c3ccc(S(N)(=O)=O)cc3)=NN2c2ccc(C#N)cc2)[nH]1 (stereo not given) | 98.5 | 79.6% | 81.3 | 95.5% | 68% | 94.6% | 84.6% | 87.8% | 104% | 69.5% | 105% | 88% | 81.1% | 91.9 | 97.9% | 99.9% | 86.2% | 88.1%
7 | CCCCCCCCN(CCCCCCCC)C(=O)CCl | 70.6 | 96.8% | 108 | 102% | -50.5% (active) | 114% | 80.6% | 108% | 110% | 105% | 84.8% | 104% | 103% | 99 | 106% | 106% | 112% | 104%
